# Test results as given in the supplement of paper PMC10515830.
# Counter-ions that a name gives are not always drawn.
# Legend:
# Conditions in all cases: 10 µM; exposure time 6 h
# [1] = test system: Danio rerio larvae (5 dpf); experiment: difference in excitability vs DMSO (percentage points); higher = more excitable than DMSO
# Method in brief: (§1)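 Wild-type 5 dpf zebrafish larvae in 96-well plates were given 100 µL egg water containing library compound at 10 µM final for 6 h. After 3 h of exposure, plates at 28.5 ℃ were photographed every 6 s during a 3-h programme of moving lines and 100 ms, 400Hz tones. Z-LaP Tracker (a DeepLabCut model) quantified each behaviour, averaged over 48 larvae per compound. Values are the compound mean minus the DMSO-vehicle control, in percentage points.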
# [2] = test system: Danio rerio larvae (5 dpf); experiment: difference in startle response vs DMSO (percentage points); higher = stronger startle than DMSO
# Method in brief: as §1
# [3] = test system: Danio rerio larvae (5 dpf); experiment: difference in activity during first hour vs DMSO (percentage points); higher = more activity than DMSO
# Method in brief: as §1
# [4] = test system: Danio rerio larvae (5 dpf); experiment: difference in habituation to acoustic stimuli vs DMSO (percentage points); higher = more habituation than DMSO
# Method in brief: as §1
# [5] = test system: Danio rerio larvae (5 dpf); experiment: difference in combined optomotor response to red, green and blue moving lines vs DMSO (percentage points); higher = stronger optomotor response than DMSO
# Method in brief: as §1
Structure (SMILES),difference in excitability [1],difference in startle response [2],difference in activity during first hour [3],difference in habituation to acoustic stimuli [4],difference [5]
CC(=O)NC[C@H]1CN(c2ccc(N3CCOCC3)c(F)c2)C(=O)O1 [Linezolid],-5.19,5.59,-0.74,3.24,0.137
Nc1nc(-n2cc(C(=O)O)c(=O)c3cc(F)c(N4CC(O)C4)c(Cl)c32)c(F)cc1F [Delafloxacin],14.4,12.8,-8.49,7.81,9.67
CC1=C(/C=C/C(C)=C\C=C\C(C)=C\C(=O)O)C(C)(C)CCC1 [9-cis-Retinoic Acid],5.5,-1.66,5.1,10.2,2.9
NC(=O)c1cn(Cc2c(F)cccc2F)nn1 [Rufinamide],3.01,4.27,8.13,0.975,7.5
CCCCNc1ccc(C(=O)OCCOCCOCCOCCOCCOCCOCCOCCOCCOC)cc1 [Benzonatate],6.12,1.4,-1.8,6.2,-0.0866
CCCCC[C@H](O)/C=C/[C@@H]1[C@H]2C/C(=C/CCCC(=O)O)O[C@H]2C[C@H]1O [Prostaglandin I2 (sodium salt)],0.101,3.79,11.9,1.5,4.02
CN1CCN(C2=Nc3cc(Cl)ccc3Nc3ccccc32)CC1 [Clozapine],9.35,-11.3,37.7,-6.72,5.08
Cc1ccccc1C(=O)Nc1ccc(C(=O)N2CCCC(O)c3cc(Cl)ccc32)c(C)c1 (stereo not given) [Tolvaptan],11,1.76,15.8,-0.912,5.47
COc1ccc2c(O[C@@H]3C[C@H]4C(=O)N[C@]5(C(=O)NS(=O)(=O)C6CC6)C[C@H]5/C=C\CCCCN(C)C(=O)[C@@H]4C3)cc(-c3nc(C(C)C)cs3)nc2c1C [Simeprevir (sodium salt)],13.8,-3.43,25.2,3.8,8.38
O=C1NC(=O)C(c2ccccc2)(c2ccccc2)N1 [Phenytoin],-0.551,-0.35,-12.3,5.69,0.724
CN1C(=O)CC(C)(c2ccccc2)C1=O (stereo not given) [Methsuximide],-3.21,8.76,7.45,4.76,10.3
CN(C)CCC(c1ccc(Cl)cc1)c1ccccn1 (stereo not given) [Chlorpheniramine (maleate)],1.12,-4.13,-11.1,-6.14,-4.02
COc1cc2c(cc1OC)C(=O)C(CC1CCN(Cc3ccccc3)CC1)C2 (stereo not given) [Donepezil],12,-0.487,-0.402,-0.748,-2.38
O=C(O)COCCN1CCN([C@H](c2ccccc2)c2ccc(Cl)cc2)CC1 [(R)-Cetirizine (hydrochloride)],5.78,-3.02,-1.26,6.23,5.37
CCOC(=O)c1ncn2c1CN(C)C(=O)c1cc(F)ccc1-2 [Flumazenil],3.25,7.64,0.681,2.54,3.91
Cc1c(O)c(=O)ccn1C [Deferiprone],4.23,-1.15,8.16,-1.01,10.8
CN1CCc2cccc3c2[C@H]1Cc1ccc(O)c(O)c1-3 [(-)-Apomorphine (hydrochloride hydrate)],19.8,-2.6,-20.1,-5.47,-13
CC(C)NCC(O)COc1ccc(COCCOC(C)C)cc1 (stereo not given) [Bisoprolol (hemifumarate)],2.44,8.3,0.00157,3.42,-3.86
Cc1ccc(Cl)c(Nc2ccccc2C(=O)O)c1Cl [Meclofenamate (sodium salt)],11.1,12.4,-18,-13.1,-19.7
Cn1c(=O)cc(N2CCC[C@@H](N)C2)n(Cc2ccccc2C#N)c1=O [Alogliptin (benzoate salt)],9.09,5.66,10.7,-0.862,0.5
CC(=O)OC[C@H]1O[C@@H]([S-])[C@H](OC(C)=O)[C@@H](OC(C)=O)[C@@H]1OC(C)=O.CCP(CC)CC.[Au+] [Auranofin],6.43,-4.17,11,2.14,-5.02
O=c1[nH]c(=O)n([C@H]2C[C@H](O)[C@@H](CO)O2)cc1I [Idoxuridine],6.91,0.604,-3.04,5.55,2.86
C[C@H](N[C@@H](CCc1ccccc1)C(=O)O)C(=O)N1CCC[C@H]1C(=O)O [Enalaprilat (hydrate)],-0.583,-2.87,9.36,1.38,1.55
CC1(C)O[C@@H]2C[C@H]3[C@@H]4CCC5=CC(=O)C=C[C@]5(C)[C@H]4[C@@H](O)C[C@]3(C)[C@]2(C(=O)CO)O1 [Desonide],-1.81,-1.62,0.404,6.53,1.67
